# What was measured:
# Assay in all cases: yeast three-hybrid, YBZ-1, SC-Leu-His + 0.5 mM 3-AT, 4 days
# Conditions in all cases: tags: N-Gal4 AD-HA kept; label: inside an RPR1-promoter hybrid RNA with tandem MS2 sites; ssRNA
# PUM1 PUF domain R5-KFK = PUM1 PUF domain R5-KFK (Homo sapiens, UniProt Q14671 828-1176, C1007K;R1008F;Q1011K)
# Method in brief: (§1)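 The interaction score is the logarithmic change in variant frequency from input to selection. It uses log2, with a pseudocount of 1 for absent variants, and frequencies came from PCR-amplified, Illumina-sequenced repeat regions. The libraries were Pumilio-1 PUF domains randomized at the three base-contacting residues per repeat, co-expressed with matching RNA elements in strain YBZ-1 (LexA–MS2 coat fusion, HIS3 reporter). Plating lasted four days on SC-Leu (input) or SC-Leu-His + 0.5 mM 3-AT (selection).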
# PUM1 PUF domain R5-DFY = PUM1 PUF domain R5-DFY (Homo sapiens, UniProt Q14671 828-1176, C1007D;R1008F;Q1011Y)
# Method in brief: as §1
# PUM1 PUF domain R5-RNT = PUM1 PUF domain R5-RNT (Homo sapiens, UniProt Q14671 828-1176, C1007R;R1008N;Q1011T)
# Method in brief: as §1
# PUM1 PUF domain R4-GPG = PUM1 PUF domain R4-GPG (Homo sapiens, UniProt Q14671 828-1176, N971G;H972P;Q975G)
# Method in brief: as §1
# PUM1 PUF domain R1-RAT = PUM1 PUF domain R1-RAT (Homo sapiens, UniProt Q14671 828-1176, S863R;R864A;Q867T)
# Method in brief: as §1
# PUM1 PUF domain R1-NLR = PUM1 PUF domain R1-NLR (Homo sapiens, UniProt Q14671 828-1176, S863N;R864L;Q867R)
# Method in brief: as §1
# PUM1 PUF domain R6-TFG = molecular target: T1, PUM1 PUF domain R6-TFG (Homo sapiens, UniProt Q14671 828-1176, N1043T;Y1044F;Q1047G)
# T1 sequence: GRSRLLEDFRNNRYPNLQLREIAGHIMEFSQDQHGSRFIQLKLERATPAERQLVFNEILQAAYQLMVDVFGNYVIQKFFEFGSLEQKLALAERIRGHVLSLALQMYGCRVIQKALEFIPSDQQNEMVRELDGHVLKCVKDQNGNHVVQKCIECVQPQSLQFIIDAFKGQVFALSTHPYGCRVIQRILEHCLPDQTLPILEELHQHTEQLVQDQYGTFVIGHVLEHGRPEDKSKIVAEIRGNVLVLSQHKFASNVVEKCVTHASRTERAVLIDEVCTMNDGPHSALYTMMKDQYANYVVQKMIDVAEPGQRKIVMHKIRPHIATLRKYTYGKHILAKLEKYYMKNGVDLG
# Method in brief: as §1
# PUM1 PUF domain R8-RRQ = PUM1 PUF domain R8-RRQ (Homo sapiens, UniProt Q14671 828-1176, N1122R;Y1123R)
# Method in brief: as §1
# PUM1 PUF domain R8-KRG = PUM1 PUF domain R8-KRG (Homo sapiens, UniProt Q14671 828-1176, N1122K;Y1123R;Q1126G)
# Method in brief: as §1
# PUM1 PUF domain R3-GRY = PUM1 PUF domain R3-GRY (Homo sapiens, UniProt Q14671 828-1176, C935G;Q939Y)
# Method in brief: as §1
sequence,measurement,setting,value
GGCUAGAACUAGUGGAUCCCCCGGCGCCCGGCGGCUCGAGCCCGGGUAAGUGUUAAUAGUCUGCAUGCCGCCGGGCGCCAUGCCUGCAGGUCGACUCUAGAAAACAUG,binding signal,PUM1 PUF domain R5-KFK,5.11 log2 enrichment (interaction score)
same,binding signal,PUM1 PUF domain R5-DFY,4.07 log2 enrichment (interaction score)
same,binding signal,PUM1 PUF domain R5-RNT,3.11 log2 enrichment (interaction score)
GGCUAGAACUAGUGGAUCCCCCGGCGCCCGGCGGCUCGAGCCCGGGUAAGUGUCAAUAGUCUGCAUGCCGCCGGGCGCCAUGCCUGCAGGUCGACUCUAGAAAACAUG,binding signal,PUM1 PUF domain R5-RNT,2.85 log2 enrichment (interaction score)
GGCUAGAACUAGUGGAUCCCCCGGCGCCCGGCGGCUCGAGCCCGGGUAAGUGUAUAUAGUCUGCAUGCCGCCGGGCGCCAUGCCUGCAGGUCGACUCUAGAAAACAUG,binding signal,PUM1 PUF domain R4-GPG,2.98 log2 enrichment (interaction score)
GGCUAGAACUAGUGGAUCCCCCGGCGCCCGGCGGCUCGAGCCCGGGUAAGUGUAAAUCGUCUGCAUGCCGCCGGGCGCCAUGCCUGCAGGUCGACUCUAGAAAACAUG,binding signal,PUM1 PUF domain R1-RAT,4.37 log2 enrichment (interaction score)
GGCUAGAACUAGUGGAUCCCCCGGCGCCCGGCGGCUCGAGCCCGGGUAAGUGUAAAUUGUCUGCAUGCCGCCGGGCGCCAUGCCUGCAGGUCGACUCUAGAAAACAUG,binding signal,PUM1 PUF domain R1-RAT,3.04 log2 enrichment (interaction score)
same,binding signal,PUM1 PUF domain R1-NLR,3.68 log2 enrichment (interaction score)
GGCUAGAACUAGUGGAUCCCCCGGCGCCCGGCGGCUCGAGCCCGGGUAAGUGUAAAUAGUCUGCAUGCCGCCGGGCGCCAUGCCUGCAGGUCGACUCUAGAAAACAUG,binding signal,PUM1 PUF domain R6-TFG,5.01 log2 enrichment (interaction score)
same,binding signal,PUM1 PUF domain R8-RRQ,1.1 log2 enrichment (interaction score)
same,binding signal,PUM1 PUF domain R4-GPG,5.02 log2 enrichment (interaction score)
same,binding signal,PUM1 PUF domain R5-DFY,2.71 log2 enrichment (interaction score)
same,binding signal,PUM1 PUF domain R5-RNT,2.05 log2 enrichment (interaction score)
same,binding signal,PUM1 PUF domain R8-KRG,1.8 log2 enrichment (interaction score)
same,binding signal,PUM1 PUF domain R3-GRY,4.27 log2 enrichment (interaction score)
GGCUAGAACUAGUGGAUCCCCCGGCGCCCGGCGGCUCGAGCCCGGGUAAGUGUAAAUGGUCUGCAUGCCGCCGGGCGCCAUGCCUGCAGGUCGACUCUAGAAAACAUG,binding signal,PUM1 PUF domain R1-RAT,2.45 log2 enrichment (interaction score)
GGCUAGAACUAGUGGAUCCCCCGGCGCCCGGCGGCUCGAGCCCGGGUAAGUGUACAUAGUCUGCAUGCCGCCGGGCGCCAUGCCUGCAGGUCGACUCUAGAAAACAUG,binding signal,PUM1 PUF domain R4-GPG,2.28 log2 enrichment (interaction score)
GGCUAGAACUAGUGGAUCCCCCGGCGCCCGGCGGCUCGAGCCCGGGUAAGCGUAAAUAGUCUGCAUGCCGCCGGGCGCCAUGCCUGCAGGUCGACUCUAGAAAACAUG,binding signal,PUM1 PUF domain R8-RRQ,2.97 log2 enrichment (interaction score)
same,binding signal,PUM1 PUF domain R8-KRG,4.19 log2 enrichment (interaction score)
